Results taken from PubChem BioAssay.
Calls of active or inactive are those of the source.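 Rule for the calls, unless noted: active = z-score of at least 1.8 in each of two replicates, scored against plate mean and spread of sample wells; inactive = the rest.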 Non-standard residues stand in square brackets, D forms with d. Residues, ends and D or L forms follow the SMILES beside them. Dolaproine = CO[C@@H]([C@@H]1CCCN1)[C@@H](C)C(=O)O; Dil = CC[C@H](C)[C@H](NC)[C@@H](CC(=O)O)OC; NMeV = CN[C@H](C(=O)O)C(C)C

Assays:
[1] = galactose survival enhancers in mitochondrial complex I cybrids – cell-based, galactose medium, ATP luminescence, primary screen (AID 1645843); details: complex I mutant cybrid cells, 72 h, stronger effect = higher value;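 note: positive z means more ATP and so rescue of galactose-driven cybrid death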
[2] = growth inhibition, single agent or in combination, cell-based, chromothripsis tumors, cisplatin or BGB combos (AID 1671449; in the data active = inhibition above about 80%;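 note: cells exposed for 96 hours; 0% = vehicle DMSO and 100% = killing by high DMSO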); details: LFS_MB_P medulloblastoma cells
[3] = growth inhibition, single agent and combos, cell-based, chromothripsis tumors, cisplatin or BGB combos (AID 1671450; in the data active = inhibition above about 80%;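 note: cells exposed to compound for four days; 0% = vehicle DMSO and 100% = cell killing by high DMSO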); details: HDN33 neuroblastoma cells, stronger effect = higher value
[4] = growth inhibition, single agents and combos, ICB984, cell-based, cisplatin or BGB combos, synergistic combos for chromothripsis tumors (AID 1671451; call rule not given here;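 note: cells exposed for 96 hours before readout; 0% = vehicle DMSO and 100% = killing by high DMSO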); details: ICB984 medulloblastoma cells, drug combinations, stronger effect = higher value
[5] = growth inhibition, single agents and combos, LFS_MB_1R, cell-based, cisplatin or BGB combos, synergistic combos for chromothripsis tumors (AID 1671452; in the data active = inhibition above about 80%;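 note: cells exposed for 96 hours before readout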); details: LFS_MB_1R medulloblastoma cells, stronger effect = higher value
[6] = growth inhibition, single agents and combos, HTB85, cell-based, BGB or cisplatin IC20 combos, synergistic combos for chromothripsis tumors (AID 1671453; in the data active = inhibition above about 80%;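 note: cells exposed for 96 hours before readout; 0% = vehicle DMSO and 100% = high DMSO killing control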); details: HTB85 osteosarcoma cells, drug combinations, stronger effect = higher value
[7] = growth inhibition, single agents and combos, CRL2098, cell-based, BGB or cisplatin IC20 combos, synergistic combos for chromothripsis tumors (AID 1671454; in the data active = inhibition above about 80%;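 note: cells exposed for 96 h before readout; 0% = vehicle DMSO and 100% = killing by high DMSO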); details: CRL2098 osteosarcoma cells, drug combinations, stronger effect = higher value
[8] = growth inhibition, single agents and combos, HD-MB03, cell-based, BGB or cisplatin IC20 combos, synergistic combos for chromothripsis tumors (AID 1671455; in the data active = inhibition above about 83%;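 note: 0% = vehicle DMSO and 100% = high DMSO as cytotoxic control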); details: HD-MB03 medulloblastoma cells, stronger effect = higher value
[9] = growth inhibition, single agents and combos, UWB1.289, cell-based, BGB or cisplatin combos, synergistic combos for chromothripsis tumors (AID 1671456; in the data active = inhibition above about 80%;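 note: cells exposed to compound for four days; 0% = vehicle DMSO and 100% = killing by high DMSO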); details: UWB1.289 ovarian carcinoma cells, stronger effect = higher value
[10] = growth inhibition, single agents and combos, LFS_MB_2R, cell-based, cisplatin combos, synergistic combos for chromothripsis tumors (AID 1671457; in the data active = inhibition above about 80%;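 note: cells exposed to compound for four days before readout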); details: LFS_MB_2R medulloblastoma cells, stronger effect = higher value
[11] = growth inhibition, MDA-MB-436, cell-based, BGB or cisplatin combos, synergistic combos for chromothripsis tumors (AID 1671458; call rule not given here;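 note: cells exposed for 96 hours; 0% = vehicle DMSO and 100% = killing by high DMSO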); details: MDA-MB-436 breast carcinoma growth inhibition, drug combinations, stronger effect = higher value
[12] = UWB1.289_BRCA1 ovarian cancer growth, cell-based, BGB or cisplatin combinations (AID 1671459; in the data active = inhibition above about 80%); details: UWB1.289 BRCA1 ovarian carcinoma, drug combinations, stronger effect = higher value
[13] = drug combination toxicity in non-malignant astrocytes – cell-based, BGB or cisplatin IC20 combos, cytotoxicity control for chromothriptic childhood tumor combination screen (AID 1671460; in the data active = inhibition above about 80%;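 note: cells exposed to compounds for 96 hours before viability readout; 0% = vehicle and 100% = killing control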); details: Human astrocytes, viability inhibition, drug combinations, at 0.5 µM, stronger effect = higher value
[14] = BT084 cell growth, single and combined drugs, ICGC_MB145, cisplatin and BGB IC40 combos (AID 1671461; in the data active = inhibition above about 80%;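 note: cells exposed to drugs for 96 hours; 0% = vehicle DMSO and 100% = high DMSO full killing control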); details: BT084 medulloblastoma cells, drug combinations, stronger effect = higher value
[15] = RCMB18 cell growth, single agent and combined, cisplatin and BGB IC40 combos (AID 1671462; in the data active = inhibition above about 80%;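 note: cells exposed to compound for four days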); details: RCMB18 medulloblastoma cells, stronger effect = higher value
[16] = CRL1545 cell growth, single agent and combined, cisplatin and BGB IC20 combos (AID 1671464; in the data active = inhibition above about 80%;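 note: cells exposed to compound for 96 hours before readout; 0% = vehicle DMSO and 100% = high DMSO killing control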); details: CRL1545 osteosarcoma cells, stronger effect = higher value
[17] = measured here: combination with BGB IC40, at 0.05 µM
[18] = measured here: with BGB IC20 combination, at 0.5 µM
[19] = measured here: with cisplatin IC20 combination, at 0.5 µM
[20] = measured here: combination with cisplatin, at 0.5 µM
[21] = measured here: combination with cisplatin, at 5 µM

With `Cc1ccn(CCN2CCC(Oc3cccc(Cl)c3)CC2)n1` the z-score [1] was 0.135 (inactive).
In the case of `Cc1nc2cc(C(=O)N3CCN(C)C(=O)C3)ccc2s1`, the z-score [1] is reported as -0.24 (inactive).
With `CCCCC(CO)NC(C)CCc1ccc(OC)cc1` (stereo unspecified) the z-score [1] was -0.47 (inactive).
For `CCC(CC)C(=O)N1CCC(n2cc(C(C)(C)O)nn2)CC1`, the z-score [1] was 0.875 (inactive).
For `CCn1cc(-c2cc(C(=O)N3CCN(C)C(=O)C3C)c3ccc(C)cc3n2)cn1` (stereo unspecified), the z-score [1] was -0.19 (inactive).
With `Cc1ccccc1-n1cc(-c2ccnc(NCc3nnc4n3CCCC4)n2)cn1` the z-score [1] was -0.305 (inactive).
For `Cc1ccc(OCc2nnc(NC(=O)NCCc3cnc[nH]3)s2)cc1`, the z-score [1] was -0.48 (inactive).
For `COc1cccc(CN2CCN(C(=O)c3cc4cc(OC)ccc4[nH]3)CC2=O)c1`, the z-score [1] was -0.41 (inactive).
For `Cc1nn(C)c(C)c1-c1ccnc(NCc2cnc3ccccn23)n1`, the z-score [1] was -0.925 (inactive).
In the case of `CN1CCN(C(=O)c2ccc3c(c2)CCO3)CC1=O`, the z-score [1] is reported as 0.07 (inactive).
For `O=C(C1CCCCCC1)N1CCC(Cn2cc(CCO)nn2)CC1`, the z-score [1] was -0.51 (inactive).
In the case of `CC(=O)c1ccccc1-c1ccc2ccccc2n1`, the z-score [1] is reported as -0.515 (inactive).
With `Cc1cc(NC(=O)Cn2ccc(-c3cccc(F)c3)n2)n(-c2ccccn2)n1` the z-score [1] was -0.96 (inactive).
For `CCC(CC)CN1CCC(NS(C)(=O)=O)CC1`, the z-score [1] was -0.53 (inactive).
For `c1ccc(C(CCn2ccnc2)NC2CCCCCC2)cc1` (stereo unspecified), the z-score [1] was -0.47 (inactive).
For `CC(C)CC1(CO)CCCN(C(=O)c2cccc(C#CC(C)(C)O)c2)C1` (stereo unspecified), the z-score [1] was -0.79 (inactive).
With `Cc1cccc2c(C(=O)N3CCN(C)C(=O)C3C)cc(-c3cnc(N)nc3)nc12` (stereo unspecified) the z-score [1] was 2.6 (inactive).
With `Cc1cccc(-n2cc(-c3ccn(CC(=O)Nc4ccnn4C)n3)cn2)c1` the z-score [1] was 1.22 (inactive).
In the case of `CNCc1cn(C2CCN(CCC(C)CC(C)(C)C)CC2)nn1` (stereo unspecified), the z-score [1] is reported as -0.49 (inactive).
For `Cc1cc2c(=O)n(Cc3nc4ccccc4[nH]3)cnc2s1`, the z-score [1] was -0.615 (inactive).
With `C1=CCC(CN2CCC(N3CCCC3)CC2)CC1` (stereo unspecified) the z-score [1] was -0.58 (inactive).
For `CC(CC12CC3CC(CC(C3)C1)C2)n1cnc2nccnc2c1=O` (stereo unspecified), the z-score [1] was 1.54 (inactive).
For `CCc1n[nH]c2c1CN(C(=O)c1cc(C)nc3ccc(F)cc13)CC2`, the z-score [1] was -0.42 (inactive).
For `CC[C@H](C)[C@@H]([C@@H](CC(=O)N1CCC[C@H]1[C@H](OC)[C@@H](C)C(=O)N[C@@H](Cc1ccccc1)C(=O)O)OC)N(C)C(=O)[C@@H](NC(=O)[C@@H](NC)C(C)C)C(C)C` (H-[NMeV]V[Dil][Dolaproine]F-OH), the inhibition ([2]; at 0.5 µM, stronger effect = higher value) was -34.4% (inactive), the inhibition ([2]; measured here: combination with BGB IC20, at 0.005 µM) was -15% and the inhibition ([2]; measured here: combination with BGB IC40, at 0.005 µM) was -52.5%. It also gave an inhibition [2, 17] of -31.6%, an inhibition ([2]; measured here: combination with cisplatin, at 0.5 µM, stronger effect = higher value) of -31.7% and an inhibition ([2]; measured here: combination with cisplatin, at 5 µM, stronger effect = higher value) of 13.5%. The inhibition ([3]; BGB combo, at 5 µM) was 68.3%, the inhibition ([3]; at 0.5 µM) was 71.4% (inactive) and the inhibition ([3]; cisplatin combo, at 5 µM) was 69.6%. For the same compound, the inhibition [3, 18] was 62.6%, the inhibition [3, 19] was 60.4% and the inhibition ([3]; single agent, at 5 µM) was 96.5%. It also gave an inhibition ([4]; BGB IC20 combo, at 0.005 µM) of -18.1%, an inhibition ([4]; BGB IC40 combo, at 0.005 µM) of -4.8% and an inhibition ([4]; BGB IC40 combo, at 0.05 µM) of 21.2%. For the same compound, the inhibition ([4]; at 0.5 µM) was -6.87% (inactive), the inhibition ([4]; cisplatin combo, at 0.05 µM) was 17.4% and the inhibition ([4]; cisplatin combo, at 0.5 µM) was -3.43%. The inhibition ([4]; cisplatin combo, at 5 µM) was -11.7%, the inhibition ([4]; measured here: 5 uM single agent, at 5 µM) was -7.94% and the inhibition ([5]; at 0.5 µM) was -16.4% (inactive). For the same compound, the inhibition [5, 17] was -34.7%, the inhibition [5, 20] was -7.82% and the inhibition [5, 21] was 15.8%. For the same compound, the inhibition ([6]; at 0.5 µM) was 55.8% (inactive), the inhibition ([6]; measured here: with BGB IC20, at 0.5 µM) was 69.6% and the inhibition ([6]; measured here: with BGB IC20, at 5 µM) was 59.7%. For the same compound, the inhibition ([6]; measured here: with cisplatin IC20, at 0.5 µM) was 20.4%, the inhibition ([6]; measured here: with cisplatin IC20, at 5 µM) was 67.1% and the inhibition ([6]; single agent, at 5 µM) was 86.4%. The inhibition ([7]; at 0.5 µM) was 35% (inactive), the inhibition ([7]; measured here: combination with BGB at IC20, at 0.5 µM) was 36.6% and the inhibition ([7]; measured here: combination with cisplatin at IC20, at 0.5 µM) was 9.03%. The inhibition ([8]; at 0.5 µM) was 43.8% (inactive), the inhibition ([8]; measured here: combo with BGB at IC20, at 0.5 µM) was 44.1% and the inhibition ([8]; measured here: combo with cisplatin at IC20, at 0.5 µM) was 39.9%. For the same compound, the inhibition ([9]; at 0.5 µM) was 20.2% (inactive), the inhibition ([9]; measured here: inhibition with BGB combination, at 0.05 µM) was -13% and the inhibition ([9]; measured here: inhibition with cisplatin combination, at 0.05 µM) was -3.2%. The inhibition ([10]; at 0.5 µM) was -9.71% (inactive), the inhibition [10, 20] was -31.2% and the inhibition [10, 21] was -10.7%. The inhibition ([11]; at 0.5 µM) was 50.1% (inactive), the inhibition ([11]; measured here: BGB combination, at 0.5 µM) was 39.8% and the inhibition ([11]; measured here: BGB combination, at 5 µM) was 58%. It also gave an inhibition ([11]; measured here: cisplatin combination, at 0.5 µM) of 45.4%, an inhibition ([11]; measured here: cisplatin combination, at 5 µM) of 73.6% and an inhibition ([12]; BGB combination, concentration series, at 5 µM) of 49.3%. The inhibition ([12]; at 0.5 µM) was 26.4% (inactive), the inhibition ([12]; cisplatin combination, concentration series, at 5 µM) was 53.2% and the inhibition [13] was 31.9% (inactive). The inhibition ([13]; measured here: combo with BGB IC20) was 39.5%, the inhibition ([13]; measured here: combo with cisplatin IC20) was 19.9% and the inhibition ([14]; at 0.5 µM) was 7.92% (inactive). It also gave an inhibition ([14]; cisplatin combination, at 0.5 µM) of -4.86%, an inhibition ([14]; cisplatin combination, at 5 µM) of -10.9% and an inhibition ([14]; measured here: BGB IC40 combination 0.05 uM, at 0.05 µM) of -19.9%. For the same compound, the inhibition ([14]; single agent, at 5 µM) was 67.2%, the inhibition ([15]; at 0.5 µM) was -11.8% (inactive) and the inhibition ([15]; cisplatin combo, at 5 µM) was 17%. For the same compound, the inhibition ([15]; measured here: BGB IC40 combination, at 0.05 µM) was -3.82%, the inhibition [15, 20] was -17.8% and the inhibition ([15]; single agent, at 5 µM) was 17.3%. For the same compound, the inhibition ([16]; at 0.5 µM) was 42.9% (inactive), the inhibition [16, 18] was 47.9% and the inhibition [16, 19] was 39.4%. For the same compound, the inhibition ([16]; single agent, at 0.05 µM) was -9.33% and the inhibition ([16]; single agent, at 5 µM) was 84.4%.
